Screening data as filed in PubChem BioAssay.
STK33 inh: STK33 kinase inhibitors, primary screen, biochemical, luminescence, ADP-Glo, MBP substrate; Serine/threonine-protein kinase 33 (Homo sapiens), Q9BYT3; 27,000 tested, 0.44% active; inhibition, % at 12.5 µM; in the data active means inhibition above about 20%; inconclusive means no clear call, values can overlap the other calls
Target sequence (Q9BYT3 whole entry, looked up): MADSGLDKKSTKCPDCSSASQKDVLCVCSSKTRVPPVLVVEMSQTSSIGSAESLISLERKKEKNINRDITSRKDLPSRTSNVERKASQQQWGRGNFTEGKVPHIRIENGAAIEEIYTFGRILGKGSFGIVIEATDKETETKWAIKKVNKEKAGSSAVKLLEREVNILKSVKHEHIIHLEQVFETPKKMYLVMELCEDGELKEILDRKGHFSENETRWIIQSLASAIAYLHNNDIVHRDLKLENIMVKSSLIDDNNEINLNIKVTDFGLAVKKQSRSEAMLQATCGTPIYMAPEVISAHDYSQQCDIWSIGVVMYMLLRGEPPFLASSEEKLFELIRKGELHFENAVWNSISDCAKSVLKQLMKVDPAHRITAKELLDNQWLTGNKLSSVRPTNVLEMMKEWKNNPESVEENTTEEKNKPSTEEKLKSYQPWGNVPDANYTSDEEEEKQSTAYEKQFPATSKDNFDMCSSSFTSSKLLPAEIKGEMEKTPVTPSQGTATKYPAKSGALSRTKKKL
NOMO-1 viab: NOMO-1 AML cell viability reduction, primary screen, STK33 inhibitor project, CellTiter-Glo luminescence. NOMO-1 AML viability, 72 h. inhibition, % (test concentration not listed). 37,000 tested, 7.5% active; in the data active means inhibition above about 80%; inconclusive means no clear call, values can overlap the other calls
PD-1 reverse act: activators reversing PD-1 mediated T-cell inhibition, primary screen, luminescence, primary human CD4 T cells, PD-L1 beads | CellTiter-Glo 96 h | activation, % (no concentration beside the values) | 29,000 tested, under 10 active; call rule not given here;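 further: 0% = median vehicle wells and 100% = positive control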
The depositor's hits bear a star; ? = inconclusive; / = no result shown. This excerpt belongs to a sample that is enriched for hits.

SMILES	STK33 inh	NOMO-1 viab	PD-1 reverse act
C[C@H]1CN([C@@H](C)CO)C(=O)Cc2cc(NC(=O)NC3CCCCC3)ccc2O[C@H]1CN(C)Cc1ccc(-c2ccccc2)cc1	5.7	113.8*	-8.3
CC(C)(C)c1ccc(-c2cc3ccccn3c2)cc1	/	103.6*	0.6
COC(=O)c1ccc(NC(=O)CSc2nnc(-c3ccccc3)n2-c2ccccc2)cc1	6.2	29.4	-0.3
CC(C)c1ccc(NCC(O)COc2ccc(Cl)c(Cl)c2)cc1 (stereo unspecified)	/	116.6*	-3.4
CCOC(=O)c1c(-c2ccc(C)cc2)csc1NC(=O)C1COc2ccccc2O1 (stereo unspecified)	0.9	12.2	-0.9
COC(=O)c1c(C)oc2cc(Br)c(OCC(=O)c3ccc(F)cc3)cc12	-0.2	11.6	0.0
O=C(COc1cccc(NC(=O)c2ccccc2Cl)c1)c1ccc(F)cc1	-3.1	18.0	-0.8
C[C@@H]1CN([C@H](C)CO)C(=O)c2cccc(NC(=O)CCCCCC(=O)Nc3ccccc3N)c2O[C@@H]1CN(C)C	/	28.8	1.1
C[C@H]1CN([C@@H](C)CO)C(=O)Cc2cc(NC(=O)CCC(F)(F)F)ccc2O[C@@H]1CN(C)S(=O)(=O)c1ccc(F)cc1	0.2	16.2	/
COc1ccc(C(OC(=O)c2ccccc2)c2nccc3ccccc23)cc1 (stereo unspecified)	/	105.4*	-0.7
O=C(COc1ccc(Cl)cc1Cl)Nc1ccc2oc(-c3ccncc3)nc2c1	3.1	-4.6	3.0
O=C(CSc1nnnn1-c1ccccc1)Nc1ccc(Cl)c(C(=O)O)c1	2.7	21.3	2.4
CC(=O)NC1=NC(=O)/C(=C\c2cccs2)N1C	0.1	30.6	3.3
Cc1ccc(NC(=O)C(C)Oc2ccc(Br)cc2)c([N+](=O)[O-])c1 (stereo unspecified)	1.7	3.1	0.3
C[C@H](CO)N1C[C@H](C)[C@H](CN(C)Cc2ccc(Oc3ccccc3)cc2)Oc2ccc(NC(=O)Nc3cccc4ccccc34)cc2CC1=O	-1.6	9.6	-0.6
C[C@@H]1CN([C@@H](C)CO)C(=O)c2cccc(NC(=O)Nc3ccc(C(F)(F)F)cc3)c2O[C@H]1CN(C)Cc1ccc(-c2ccccc2)cc1	/	77.3	-1.0
COc1ccc(CN(C)C[C@H]2Oc3c(NC(=O)Nc4ccc(C(F)(F)F)cc4)cccc3C(=O)N([C@@H](C)CO)C[C@H]2C)cc1	/	49.9	/
O=C(CC1(O)C(=O)N(Cc2ccc(Cl)cc2)c2ccc(Cl)cc21)c1ccco1 (stereo unspecified)	1.1	113.9*	2.1
O=C(Nc1ccccc1Cl)c1cc2ccccc2cc1O	/	131.6*	-4.4
COc1ccc(S(=O)(=O)N(C)CC(N)=O)cc1	0.6	/	/
COc1cc(Cl)c(C(Nc2ccccn2)c2cc(Cl)c3cccnc3c2O)cc1OC (stereo unspecified)	4.3	109.9*	/
CN(CCO)S(=O)(=O)c1cccc(C(=O)O)c1	-2.5	-6.5	-1.6
O=C(c1ccc(Cl)cc1)c1ccc(CSc2nnc(-c3ccccc3)o2)o1	3.7	/	/
C[C@@H]1CN([C@@H](C)CO)C(=O)c2cc(NC(=O)Nc3cccc4ccccc34)ccc2O[C@@H]1CN(C)Cc1ccc2c(c1)OCO2	/	42.7	-1.6
COc1ccc(-c2coc3cc(O[C@@H]4O[C@H](CO)[C@@H](O)[C@H](O)[C@H]4O)cc(O)c3c2=O)cc1	-1.4	11.0	0.6
SMILES	STK33 inh	NOMO-1 viab	PD-1 reverse act
COc1ccc([Si](C)(C)[C@H]2[C@H](CCO)O[C@@]3(C(=O)N(Cc4cccc(NC(C)=O)c4)c4ccccc43)[C@@H]2C)cc1	37.8*	/	/
C[C@@H]1CN([C@@H](C)CO)C(=O)c2cccc(NS(=O)(=O)c3ccc(Cl)cc3)c2O[C@@H]1CN(C)C(=O)Nc1ccc(C(F)(F)F)cc1	/	121.1*	-2.5
CCOc1ccccc1NC(=O)c1ccsc1NC(=O)c1cc2ccccc2oc1=O	-1.8	-14.0	/
C[C@H]1CN([C@@H](C)CO)C(=O)c2cc(NC(=O)Nc3cccc4ccccc34)ccc2O[C@@H]1CN(C)Cc1ccc(Cl)c(Cl)c1	/	109.0*	-3.2
Cc1ccc(Nc2cc(=O)[nH]n2C)cc1Cl	/	-13.2	-0.7
C[C@H]1CN([C@@H](C)CO)C(=O)c2cccc(NC(=O)Nc3ccc4c(c3)OCO4)c2O[C@H]1CN(C)S(=O)(=O)c1ccc(Cl)cc1	/	92.2*	-3.9
C[C@@H]1CN([C@@H](C)CO)C(=O)c2cccc(NC(=O)Nc3ccccc3)c2O[C@@H]1CN(C)C(=O)Nc1cccc2ccccc12	/	106.4*	0.6
C[C@@H]1CN([C@@H](C)CO)C(=O)c2cc(NC(=O)Nc3ccc(C(F)(F)F)cc3)ccc2O[C@H]1CN(C)Cc1ccccc1	2.9	96.2*	-3.5
C[C@@H]1CN([C@@H](C)CO)C(=O)c2cccc(NC(=O)Nc3ccc(C(F)(F)F)cc3)c2O[C@@H]1CN(C)Cc1ccccc1	/	88.8*	-3.5
O=C(O)c1cc2cccc(S(=O)(=O)N3CCCCCC3)c2cc1O	/	-17.1	0.8
CC(=O)OCC(Cc1ccccc1)NC(=O)C(Cc1ccccc1)NC(=O)c1ccccc1 (stereo unspecified)	-1.9	39.8	-3.0
C=CCN1C(=O)/C(=C/c2cc(C)n(CCOC)c2C)C(=O)NC1=S	/	10.2	2.5
O=C(O)c1nn(-c2ccccc2)c2c1CCc1occc1-2	/	6.6	1.5
Cc1cc(C)c(OCC(=O)Nc2ncc(I)cc2C)c(Cl)c1	2.7	4.1	-1.2
C[C@@H]1CN([C@H](C)CO)C(=O)c2cccc(NC(=O)Nc3ccc(C(F)(F)F)cc3)c2O[C@H]1CN(C)Cc1ccc(-c2ccccc2)cc1	1.9	109.6*	/
C[C@H]1CN([C@@H](C)CO)C(=O)c2cccc(NC(=O)C3CC3)c2O[C@H]1CN(C)Cc1ccc(C(=O)Nc2ccccc2N)cc1	/	93.7*	-1.9
COc1cc(C(=O)N=C2C(C)=CC(=O)C=C2C)cc(OC)c1OC	/	134.7*	-6.1
C[C@H]1CN([C@@H](C)CO)C(=O)c2cccc(NC(=O)Nc3ccc(C(F)(F)F)cc3)c2O[C@@H]1CN(C)Cc1ccc(-c2ccccc2)cc1	-1.0	85.1*	-4.7
CN1CCC2(CC1)C(C#N)=C(N)Oc1n[nH]c(C(=O)OC(C)(C)C)c12	/	8.8	0.1
O=C(CSc1nnnn1-c1ccccc1)Nc1ccc2c(c1)OCCO2	0.3	-12.9	/
C[C@@H]1CN([C@@H](C)CO)C(=O)Cc2cc(NC(=O)CCCCCC(=O)Nc3ccccc3N)ccc2O[C@@H]1CN(C)C(=O)Nc1ccccc1	/	3.9	1.2
C[C@@H]1CCCCO[C@H](CN(C)S(=O)(=O)c2ccccc2)[C@@H](C)CN([C@H](C)CO)C(=O)c2cc(NC(=O)c3ccccc3)ccc2O1	-0.9	3.6	-1.6
C[C@@H]1CN([C@H](C)CO)C(=O)Cc2cc(NS(=O)(=O)c3ccc(F)cc3)ccc2O[C@H]1CN(C)Cc1ccc(C(=O)O)cc1	-1.7	-0.7	3.1
C[C@@H]1CN([C@H](C)CO)C(=O)Cc2cc(NC(=O)CCCCCC(=O)Nc3ccccc3N)ccc2O[C@@H]1CN(C)Cc1ccc(-c2ccccc2)cc1	/	140.6*	-3.2
C[C@H]1CN([C@@H](C)CO)C(=O)c2cccc(NC(=O)Nc3ccc(F)cc3)c2O[C@H]1CN(C)Cc1ccc(C(F)(F)F)cc1	/	61.0	-4.0
COc1ccc(OC(C)c2nc(-c3cccnc3)no2)cc1 (stereo unspecified)	-1.6	-10.0	/
Cc1ccc(C)n1-c1ccc(C(=O)OCC(=O)c2ccc(Cl)cc2)cc1	/	121.4*	-0.9
COc1ccc([Si](C)(C)[C@@H]2[C@@H](CCO)O[C@]3(C(=O)N(Cc4cccc(N5CCOC5=O)c4)c4ccccc43)[C@H]2C)cc1	18.2	/	/
